Reference: PubChem BioAssay
Values joined by “and” are separate entries in the source; they are usually repeats but may differ in a detail not shown here. Equal values may be shown once. Active and inactive are the calls of the source. Rule as the data show it, unless noted: active = inhibition above about 80%; inactive = the rest.

How the values were obtained:
[1] = growth inhibition, single agent or in combination, cell-based, chromothripsis tumors, cisplatin or BGB combos (AID 1671449); conditions: LFS_MB_P medulloblastoma cells;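 also: cells exposed for 96 hours; 0% = vehicle DMSO and 100% = killing by high DMSO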
[2] = growth inhibition, single agent and combos, cell-based, chromothripsis tumors, cisplatin or BGB combos (AID 1671450); conditions: HDN33 neuroblastoma cells, stronger effect = higher value;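 also: cells exposed to compound for four days; 0% = vehicle DMSO and 100% = cell killing by high DMSO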
[3] = growth inhibition, single agents and combos, ICB984, cell-based, cisplatin or BGB combos, synergistic combos for chromothripsis tumors (AID 1671451; call rule not given here;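 also: cells exposed for 96 hours before readout; 0% = vehicle DMSO and 100% = killing by high DMSO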); conditions: ICB984 medulloblastoma cells, drug combinations, stronger effect = higher value
[4] = growth inhibition, single agents and combos, LFS_MB_1R, cell-based, cisplatin or BGB combos, synergistic combos for chromothripsis tumors (AID 1671452); conditions: LFS_MB_1R medulloblastoma cells, stronger effect = higher value;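 also: cells exposed for 96 hours before readout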
[5] = growth inhibition, single agents and combos, HTB85, cell-based, BGB or cisplatin IC20 combos, synergistic combos for chromothripsis tumors (AID 1671453); conditions: HTB85 osteosarcoma cells, drug combinations, stronger effect = higher value;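 also: cells exposed for 96 hours before readout; 0% = vehicle DMSO and 100% = high DMSO killing control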
[6] = growth inhibition, single agents and combos, CRL2098, cell-based, BGB or cisplatin IC20 combos, synergistic combos for chromothripsis tumors (AID 1671454); conditions: CRL2098 osteosarcoma cells, drug combinations, stronger effect = higher value;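 also: cells exposed for 96 h before readout; 0% = vehicle DMSO and 100% = killing by high DMSO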
[7] = growth inhibition, single agents and combos, HD-MB03, cell-based, BGB or cisplatin IC20 combos, synergistic combos for chromothripsis tumors (AID 1671455; in the data active = inhibition above about 83%;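 also: 0% = vehicle DMSO and 100% = high DMSO as cytotoxic control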); conditions: HD-MB03 medulloblastoma cells, stronger effect = higher value
[8] = growth inhibition, single agents and combos, UWB1.289, cell-based, BGB or cisplatin combos, synergistic combos for chromothripsis tumors (AID 1671456); conditions: UWB1.289 ovarian carcinoma cells, stronger effect = higher value;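 also: cells exposed to compound for four days; 0% = vehicle DMSO and 100% = killing by high DMSO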
[9] = growth inhibition, single agents and combos, LFS_MB_2R, cell-based, cisplatin combos, synergistic combos for chromothripsis tumors (AID 1671457); conditions: LFS_MB_2R medulloblastoma cells, stronger effect = higher value;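 also: cells exposed to compound for four days before readout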
[10] = growth inhibition, MDA-MB-436, cell-based, BGB or cisplatin combos, synergistic combos for chromothripsis tumors (AID 1671458; call rule not given here;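 also: cells exposed for 96 hours; 0% = vehicle DMSO and 100% = killing by high DMSO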); conditions: MDA-MB-436 breast carcinoma growth inhibition, drug combinations, stronger effect = higher value
[11] = UWB1.289_BRCA1 ovarian cancer growth, cell-based, BGB or cisplatin combinations (AID 1671459); conditions: UWB1.289 BRCA1 ovarian carcinoma, drug combinations, stronger effect = higher value
[12] = drug combination toxicity in non-malignant astrocytes – cell-based, BGB or cisplatin IC20 combos, cytotoxicity control for chromothriptic childhood tumor combination screen (AID 1671460); conditions: Human astrocytes, viability inhibition, drug combinations, at 0.5 µM, stronger effect = higher value;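 also: cells exposed to compounds for 96 hours before viability readout; 0% = vehicle and 100% = killing control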
[13] = BT084 cell growth, single and combined drugs, ICGC_MB145, cisplatin and BGB IC40 combos (AID 1671461); conditions: BT084 medulloblastoma cells, drug combinations, stronger effect = higher value;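 also: cells exposed to drugs for 96 hours; 0% = vehicle DMSO and 100% = high DMSO full killing control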
[14] = RCMB18 cell growth, single agent and combined, cisplatin and BGB IC40 combos (AID 1671462); conditions: RCMB18 medulloblastoma cells, stronger effect = higher value;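 also: cells exposed to compound for four days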
[15] = CRL1545 cell growth, single agent and combined, cisplatin and BGB IC20 combos (AID 1671464); conditions: CRL1545 osteosarcoma cells, stronger effect = higher value;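 also: cells exposed to compound for 96 hours before readout; 0% = vehicle DMSO and 100% = high DMSO killing control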
[16] = at 0.5 µM, stronger effect = higher value
[17] = measured here: combination with BGB IC20, at 0.005 µM
[18] = measured here: combination with BGB IC40, at 0.005 µM
[19] = measured here: combination with BGB IC40, at 0.05 µM
[20] = measured here: combination with cisplatin, at 0.5 µM, stronger effect = higher value
[21] = measured here: combination with cisplatin, at 5 µM, stronger effect = higher value
[22] = measured here: with BGB IC20 combination, at 0.5 µM
[23] = measured here: with cisplatin IC20 combination, at 0.5 µM
[24] = measured here: 5 uM single agent, at 5 µM
[25] = measured here: combination with cisplatin, at 0.5 µM
[26] = measured here: combination with cisplatin, at 5 µM
[27] = measured here: with BGB IC20, at 0.5 µM
[28] = measured here: with BGB IC20, at 5 µM
[29] = measured here: with cisplatin IC20, at 0.5 µM
[30] = measured here: with cisplatin IC20, at 5 µM
[31] = measured here: combination with BGB at IC20, at 0.5 µM
[32] = measured here: combination with cisplatin at IC20, at 0.5 µM
[33] = measured here: combo with BGB at IC20, at 0.5 µM
[34] = measured here: combo with cisplatin at IC20, at 0.5 µM
[35] = measured here: inhibition with BGB combination, at 0.05 µM
[36] = measured here: inhibition with cisplatin combination, at 0.05 µM
[37] = measured here: BGB combination, at 0.5 µM
[38] = measured here: BGB combination, at 5 µM
[39] = measured here: cisplatin combination, at 0.5 µM
[40] = measured here: cisplatin combination, at 5 µM
[41] = BGB combination, concentration series, at 5 µM
[42] = cisplatin combination, concentration series, at 5 µM
[43] = measured here: combo with BGB IC20
[44] = measured here: combo with cisplatin IC20
[45] = cisplatin combination, at 0.5 µM
[46] = measured here: BGB IC40 combination 0.05 uM, at 0.05 µM
[47] = measured here: BGB IC40 combination, at 0.05 µM

Nc1ccccc1NC(=O)c1cnccn1
inhibition [1, 16]: -12.4% (inactive) | inhibition [1, 17]: -41.6% | inhibition [1, 18]: 85.5% | inhibition [1, 19]: -7.35% | inhibition [1, 20]: -18.9% | inhibition [1, 21]: -28.5% | inhibition ([2]; BGB combo, at 5 µM): -12.4% | inhibition ([2]; at 0.5 µM): -14.6% (inactive) | inhibition ([2]; cisplatin combo, at 5 µM): 6.5% | inhibition [2, 22]: -34.1% | inhibition [2, 23]: 5.82% | inhibition ([2]; single agent, at 5 µM): 1.32% | inhibition ([3]; BGB IC20 combo, at 0.005 µM): -16.9% | inhibition ([3]; BGB IC40 combo, at 0.005 µM): -7.68% | inhibition ([3]; BGB IC40 combo, at 0.05 µM): -8.97% | inhibition ([3]; at 0.5 µM): -30.1% (inactive) | inhibition ([3]; cisplatin combo, at 0.05 µM): -14.5% | inhibition ([3]; cisplatin combo, at 0.5 µM): -45.8% | inhibition ([3]; cisplatin combo, at 5 µM): -16.9% | inhibition [3, 24]: -10% | inhibition ([4]; at 0.5 µM): -27.6% (inactive) | inhibition [4, 19]: -29.7% | inhibition [4, 25]: -55.5% | inhibition [4, 26]: -22% | inhibition ([5]; at 0.5 µM): -12.2% (inactive) | inhibition [5, 27]: -6.35% | inhibition [5, 28]: 4.3% | inhibition [5, 29]: -15.5% | inhibition [5, 30]: 27.4% | inhibition ([5]; single agent, at 5 µM): -13.3% | inhibition ([6]; at 0.5 µM): -55.8% (inactive) | inhibition [6, 31]: -72.3% | inhibition [6, 32]: -47% | inhibition ([7]; at 0.5 µM): -6.67% (inactive) | inhibition [7, 33]: -7.96% | inhibition [7, 34]: -6.22% | inhibition ([8]; at 0.5 µM): 12.9% (inactive) | inhibition [8, 35]: -30.1% | inhibition [8, 36]: -23.2% | inhibition ([9]; at 0.5 µM): -19.8% (inactive) | inhibition [9, 25]: -6.3% | inhibition [9, 26]: 1.58% | inhibition ([10]; at 0.5 µM): -6.35% (inactive) | inhibition [10, 37]: -5.5% | inhibition [10, 38]: -1.92% | inhibition [10, 39]: -13.4% | inhibition [10, 40]: -2.01% | inhibition [11, 41]: 22.6% | inhibition ([11]; at 0.5 µM): -5.39% (inactive) | inhibition [11, 42]: 17% | inhibition [12]: 3.77% (inactive) | inhibition [12, 43]: 3.42% | inhibition [12, 44]: 8.86% | inhibition ([13]; at 0.5 µM): -7.12% (inactive) | inhibition [13, 45]: -9.24% | inhibition ([13]; cisplatin combination, at 5 µM): -35.5% | inhibition [13, 46]: -29.6% | inhibition ([13]; single agent, at 5 µM): 14.3% | inhibition ([14]; at 0.5 µM): -13.8% (inactive) | inhibition ([14]; cisplatin combo, at 5 µM): 35.4% | inhibition [14, 47]: -24.6% | inhibition [14, 25]: -43.9% | inhibition ([14]; single agent, at 5 µM): 21.9% | inhibition ([15]; at 0.5 µM): 19.6% (inactive) | inhibition [15, 22]: -5.57% | inhibition [15, 23]: 31.1% | inhibition ([15]; single agent, at 0.05 µM): -21.9% | inhibition ([15]; single agent, at 5 µM): 32.9%

CNc1cc(-c2cccc(Cl)c2Cl)nc(N)n1
inhibition [1, 16]: -8.18% (inactive) and -26.7% (inactive) | inhibition [1, 17]: 12.7% and 6.36% | inhibition [1, 18]: -26.9% and -34.5% | inhibition [1, 19]: -17.6% and -7.49% | inhibition [1, 20]: -22.4% and -20% | inhibition [1, 21]: -7.76% and -6.35% | inhibition ([2]; BGB combo, at 5 µM): 48.2% and 55.5% | inhibition ([2]; at 0.5 µM): -17.8% (inactive) and -6.13% (inactive) | inhibition ([2]; cisplatin combo, at 5 µM): 48.9% and 48.7% | inhibition [2, 22]: -27.7% and -11% | inhibition [2, 23]: -24.8% and -0.815% | inhibition ([2]; single agent, at 5 µM): 76.2% and 85.6% | inhibition ([3]; BGB IC20 combo, at 0.005 µM): -21.8% and -29.5% | inhibition ([3]; BGB IC40 combo, at 0.005 µM): -56.1% and -31.8% | inhibition ([3]; BGB IC40 combo, at 0.05 µM): -22.7% and -34.1% | inhibition ([3]; at 0.5 µM): -44.2% (inactive) and -25.3% (inactive) | inhibition ([3]; cisplatin combo, at 0.05 µM): -27.5% and -41.1% | inhibition ([3]; cisplatin combo, at 0.5 µM): -72.1% and -45.6% | inhibition ([3]; cisplatin combo, at 5 µM): -47.7% and -22.7% | inhibition [3, 24]: -10.2% and -10.7% | inhibition ([4]; at 0.5 µM): -34.6% (inactive) and -4.83% (inactive) | inhibition [4, 19]: -68.3% and -4.85% | inhibition [4, 25]: -61.7% and -26.6% | inhibition [4, 26]: -37.7% and -6.6% | inhibition ([5]; at 0.5 µM): -10% (inactive) and -11.4% (inactive) | inhibition [5, 27]: -16.2% and -6.99% | inhibition [5, 28]: 35.9% and 44.4% | inhibition [5, 29]: -19.3% and -24.6% | inhibition [5, 30]: 46.5% and 52.3% | inhibition ([5]; single agent, at 5 µM): 86.8% and 87.8% | inhibition ([6]; at 0.5 µM): -44.3% (inactive) and -58.9% (inactive) | inhibition [6, 31]: -56.3% and -39.2% | inhibition [6, 32]: -66.3% and -96.2% | inhibition ([7]; at 0.5 µM): 7.62% (inactive) and 7.36% (inactive) | inhibition [7, 33]: 6.39% and 25.3% | inhibition [7, 34]: 10.3% and -5.76% | inhibition ([8]; at 0.5 µM): -17.7% (inactive) and -11.8% (inactive) | inhibition [8, 35]: -38.9% and -10.5% | inhibition [8, 36]: -22.8% and -21.6% | inhibition ([9]; at 0.5 µM): -20.6% (inactive) and -7.54% (inactive) | inhibition [9, 25]: -10.7% and -19.4% | inhibition [9, 26]: -1.17% and -0.403% | inhibition ([10]; at 0.5 µM): -4.77% (inactive) and 5.99% (inactive) | inhibition [10, 37]: -12.3% and -2.46% | inhibition [10, 38]: 12% and 36.8% | inhibition [10, 39]: -5.91% and 6.1% | inhibition [10, 40]: 53.8% and 59% | inhibition [11, 41]: 25.6% and 35% | inhibition ([11]; at 0.5 µM): -10.5% (inactive) and -13.3% (inactive) | inhibition [11, 42]: 31% and 30.9% | inhibition [12]: -0.46% (inactive) and -4.98% (inactive) | inhibition [12, 43]: -4.03% and -6.91% | inhibition [12, 44]: 5.16% and -6.91% | inhibition ([13]; at 0.5 µM): -12.1% (inactive) and 5.54% (inactive) | inhibition [13, 45]: -10.6% and -1.11% | inhibition ([13]; cisplatin combination, at 5 µM): 8.87% and -169% | inhibition [13, 46]: 37% and -7.52% | inhibition ([13]; single agent, at 5 µM): 37.7% and 19.1% | inhibition ([14]; at 0.5 µM): -17.1% (inactive) and -8.27% (inactive) | inhibition ([14]; cisplatin combo, at 5 µM): -4.48% and -9.87% | inhibition [14, 47]: -4.59% and 4.5% | inhibition [14, 25]: -16.3% and -34.1% | inhibition ([14]; single agent, at 5 µM): -7.05% and 22% | inhibition ([15]; at 0.5 µM): -60.9% (inactive) and -11.4% (inactive) | inhibition [15, 22]: -68.8% and -40.3% | inhibition [15, 23]: -56.9% and 1.42% | inhibition ([15]; single agent, at 0.05 µM): -40.9% and -9.94% | inhibition ([15]; single agent, at 5 µM): 58.9% and 60.8%
